{"source": "PubChem BioAssay (Tox21)", "note": "Records with an inconclusive call do not appear. Values without a mark were called inactive. Calls come from the whole dose curve; as a rule, active = well fitted activation curve with a large enough effect in the signal ratio in the repeat runs (not every such curve was filed as active); inconclusive = weak or mixed curves; inactive = flat fitted curve, though single readings scatter; the % refers to the signal ratio."}
{"experiment": "qHTS assay to identify small molecule agonists of H2AX (AID 1224845); note: % is set by controls: 0 for no effect and ±100 for the full control effect", "details": "CHO-K1 phospho-H2AX Ser139 HTRF, 3 h; series mostly up to 154 µM; activation (H2AX phosphorylation): at the top concentration", "text": "National Center for Advancing Translational Sciences [NCATS]\nNIH Chemical Genomics Center [NCGC]\nU.S. Environmental Protection Agency [EPA]\nNational Institutes of Environmental Health Sciences [NIEHS]\nNational Toxicology Program [NTP]\nU.S. Food and Drug Administration [FDA]\nHTRF phospho-H2AX (Ser139) assay (Cisbio Bioassays, US) enables the quantitative detection of the histone variant H2AX when phosphorylated on serine 139. When double-stranded DNA breaks, either by ionizing radiation or endogenous physiological processes, H2AX becomes phosphorylated at Ser139. This phospho-Ser139 serves as a sensitive biomarker for the detection of such breaks, localizing the site of DNA repair. So, HTRF phospho-H2AX Ser139 is a pertinent assay to study genome stability, the cell cycle, DNA repair, and it serves as a biomarker for cancer, and to understand aging. Wild type CHO-K1 cells were used to identify the inducers of Phospho-H2AX Ser 139 from the Tox21 10K compound collections.\nTox21 Assay Protocol Summary:\nThe CHO-K1 cells suspended in culture medium containing 10% FBS were dispensed at 1000 cells/ 3 ul/well in 1536-well white wall/solid bottom plates (Greiner Bio-One North America, NC) using a Multidrop Combi (Thermo Fisher Scientific Inc., Waltham, MA). After the assay plates were incubated at 37C overnight, 23 nl of compounds at 15 concentrations (from 5-48 columns) or positive control (from 1 to 4 columns) were transferred to the assay plates using a Pintool station (Wako, San Diego, CA) into each well resulting in a final DMSO concentration of 0.76%. After 3hr incubation at 37C, 1 uL/well Supplemented Lysis buffer (diluted 100 fold blocking reagent in lysis buffer) (HTRF Phospho-H2A.X (S139) Assay kit from Cisbio US Inc., Bedford, MA) was added using a Flying Reagent Dispenser (FRD) (Aurora Discovery, CA). After 10sec spin at 1000 rpm in a plate centrifuge, the assay plates were incubated at room temperature for 30 min. Then followed by the addition of 1 uL/well detection buffer (containing a mixture of two antibodies, one labeled with cryptate, Anti pH2AX (S139)-K and another labeled with d2, Anti H2AX-d2) using FRD. After incubation at room temperature for 24 hr, the time resolved fluorescence at excitation 320 nm and emissions at 665 nm and 620 nm was measured using an Envision plate reader (PerkinElmer, Waltham, MA)."}
{"compound": "CC(C)[N+](C)(C)CC(O)COc1cccc2ccccc12", "note": "(stereo not given)", "activation (H2AX phosphorylation)": "-0.568% [at 70.9 µM]"}
{"compound": "CCCOCC(C)OCC(C)O", "note": "(stereo not given)", "activation (H2AX phosphorylation)": "-2.73%"}
{"compound": "C=CCn1c(=O)n([C@@H]2O[C@H](CO)[C@@H](O)[C@H]2O)c2nc(N)[nH]c(=O)c21", "activation (H2AX phosphorylation)": "-2.83% [at 70.9 µM]"}
{"compound": "COC(=O)c1ccc(C(=O)OC)c(C(=O)OC)c1", "activation (H2AX phosphorylation)": "-1.69%"}
{"compound": "CCCc1ccc(N)cc1", "activation (H2AX phosphorylation)": "-2.35%"}
{"compound": "CCCCCC[C@@H](CCC)C(=O)O", "activation (H2AX phosphorylation)": "0.141% [at 70.9 µM]"}
{"compound": "CCCCNc1ccccc1", "activation (H2AX phosphorylation)": "1.12%"}
{"compound": "CCCCCCCCCCCCCCCCCC(=O)OCCCCCCCCCCCCCC(C)C", "activation (H2AX phosphorylation)": "-0.969%"}
{"compound": "O=[N+]([O-])c1ccc(Oc2ccc([N+](=O)[O-])cc2)cc1", "activation (H2AX phosphorylation)": "-3.04%"}
{"compound": "Fc1ccccc1-c1ccccc1", "activation (H2AX phosphorylation)": "0.179%"}
{"compound": "NS(=O)(=O)c1cc(C2(O)NC(=O)c3ccccc32)ccc1Cl", "note": "(stereo not given)", "activation (H2AX phosphorylation)": "0.481% [at 70.9 µM]"}
{"compound": "CNC(=O)c1c(I)c(NC(=O)CCCCC(=O)Nc2c(I)c(C(=O)O)c(I)c(C(=O)NC)c2I)c(I)c(C(=O)O)c1I", "activation (H2AX phosphorylation)": "4.45% [at 70.9 µM]"}
{"compound": "CCCCN(CCO)CCO", "activation (H2AX phosphorylation)": "-2.61%"}
{"compound": "N[C@@H](CS)C(=O)O", "activation (H2AX phosphorylation)": "1.26%"}
{"compound": "COc1ccc(N=[N+]([O-])c2ccc(OC)cc2)cc1", "activation (H2AX phosphorylation)": "-2.33%"}
{"compound": "CC(=O)CCc1ccc(O)cc1", "activation (H2AX phosphorylation)": "1.24%"}
{"compound": "c1ccc2cnncc2c1", "activation (H2AX phosphorylation)": "-0.267%"}
{"compound": "CCO[Si](C)(OCC)OCC", "activation (H2AX phosphorylation)": "-3.2%"}
{"compound": "Cc1ccc(Nc2ccc(O)c3c2C(=O)c2ccccc2C3=O)cc1", "activation (H2AX phosphorylation)": "10.9%"}
{"compound": "OCCN1C[C@H](O)[C@@H](O)[C@H](O)[C@H]1CO", "activation (H2AX phosphorylation)": "-0.576% [at 70.9 µM]"}
{"compound": "COc1ccc(NC(C)=O)cc1", "activation (H2AX phosphorylation)": "-1.18%"}
{"compound": "COc1cccc(OC)c1", "activation (H2AX phosphorylation)": "-1.3%"}
{"compound": "CCC(C)OC(=O)N1CCCCC1CCO", "note": "(stereo not given)", "activation (H2AX phosphorylation)": "-1.13%"}
{"compound": "OCc1ccccn1", "activation (H2AX phosphorylation)": "-0.164% [at 70.9 µM]"}
{"compound": "NC(=O)c1c(Cl)cccc1Cl", "activation (H2AX phosphorylation)": "-4.73%"}
{"compound": "NCCN1CCNC1=O", "activation (H2AX phosphorylation)": "-3.08%"}
{"compound": "CCCCCCCCN(C)CCCCCCCC", "activation (H2AX phosphorylation)": "-2.77%"}
{"compound": "COC[C@H](c1ccc(C(F)(F)F)cc1)N1CCN(C2(C)CCN(C(=O)c3c(C)ncnc3C)CC2)C[C@H]1C", "activation (H2AX phosphorylation)": "-2.65% [at 70.9 µM]"}
{"compound": "C#CC(O)CCCCC", "note": "(stereo not given)", "activation (H2AX phosphorylation)": "-0.849%"}
{"compound": "CN1[C@@H]2CC[C@H]1CC(NC(=O)n1c(=O)[nH]c3ccccc31)C2", "note": "(stereo not given in full)", "activation (H2AX phosphorylation)": "1.26% [at 70.9 µM]"}
{"compound": "C=CCOCC(O)CS(=O)(=O)O", "note": "(stereo not given)", "activation (H2AX phosphorylation)": "0.614%"}
{"compound": "O=C(O)/C=C/c1ccc(Cn2ccnc2)cc1", "activation (H2AX phosphorylation)": "-0.867% [at 70.9 µM]"}
{"compound": "CC1(C)SC(C)(C)SC(C)(C)S1", "activation (H2AX phosphorylation)": "-2.42%"}
{"compound": "CCCC(C)CO", "note": "(stereo not given)", "activation (H2AX phosphorylation)": "-1.54%"}
{"compound": "CC(=O)NC(Cc1ccccc1)C(=O)O", "note": "(stereo not given)", "activation (H2AX phosphorylation)": "0.456% [at 70.9 µM]"}
{"compound": "O=C(O)c1ccccc1S", "activation (H2AX phosphorylation)": "0.0969% [at 70.9 µM]"}
{"compound": "OCC(O)[C@@H](O)[C@H](O)[C@H](O)CO[C@H]1O[C@H](CO)[C@@H](O)[C@H](O)[C@H]1O", "note": "(stereo not given in full)", "activation (H2AX phosphorylation)": "-0.848%"}
{"compound": "COc1cc(C)cc(O)c1", "activation (H2AX phosphorylation)": "0.879%"}
{"compound": "CCCCCCCCCCCCCCCCCCOCC(O)CO", "note": "(stereo not given)", "activation (H2AX phosphorylation)": "-2.59% [at 70.9 µM]"}
{"compound": "C=CCOc1nc(OCC=C)nc(OCC=C)n1", "activation (H2AX phosphorylation)": "-0.521%"}
